# Assay results: PubChem BioAssay AID1347420 (Sanford-Burnham Center for Chemical Genomics, 2020)
# Screen size: about 1,300 compounds; about 980 (75%) were called active. Inconclusive results (about 4%) are left out. This is one part of the list.
# Molecular target: Sulfhydryl oxidase 1 (Homo sapiens) (UniProt O00391)
# Experiment: QSOX1 enzyme inhibitors, primary screen, biochemical, HyperBlu H2O2 luminescence, HTS (AID 1347420); also: values above 100% were filed as inconclusive
# Settings: recombinant QSOX1, HyperBlu H2O2 luminescence; at 12.5 µM; stronger effect = higher value; active = any value above zero
# Sulfhydryl oxidase 1 (Homo sapiens), sequence (O00391 whole entry, looked up): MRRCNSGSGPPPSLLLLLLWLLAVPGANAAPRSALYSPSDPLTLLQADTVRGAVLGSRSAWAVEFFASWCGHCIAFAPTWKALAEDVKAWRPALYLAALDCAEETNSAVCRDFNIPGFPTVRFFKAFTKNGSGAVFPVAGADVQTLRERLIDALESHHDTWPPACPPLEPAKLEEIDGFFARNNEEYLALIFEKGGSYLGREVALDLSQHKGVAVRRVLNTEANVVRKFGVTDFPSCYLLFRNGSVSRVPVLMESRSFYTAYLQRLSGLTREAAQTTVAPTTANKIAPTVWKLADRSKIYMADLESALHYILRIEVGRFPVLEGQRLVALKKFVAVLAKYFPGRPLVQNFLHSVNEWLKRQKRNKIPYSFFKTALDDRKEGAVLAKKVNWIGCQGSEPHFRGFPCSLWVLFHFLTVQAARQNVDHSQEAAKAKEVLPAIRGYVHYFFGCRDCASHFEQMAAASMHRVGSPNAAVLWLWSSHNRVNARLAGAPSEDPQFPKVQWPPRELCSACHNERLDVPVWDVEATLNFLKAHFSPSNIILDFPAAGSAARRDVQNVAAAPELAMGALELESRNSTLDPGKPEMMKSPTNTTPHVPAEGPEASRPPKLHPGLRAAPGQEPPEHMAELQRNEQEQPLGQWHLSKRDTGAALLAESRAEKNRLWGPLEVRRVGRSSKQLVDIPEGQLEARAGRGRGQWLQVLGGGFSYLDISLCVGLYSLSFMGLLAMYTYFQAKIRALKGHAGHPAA
row,SMILES,inhibition
1,CSC(N)=NCCC[C@H](N)C(=O)O,8% (active)
2,CO/N=C(\C(=O)N[C@@H]1C(=O)N2C(C(=O)O)=C(CSc3nc(=O)c(O)nn3C)CSC12)c1csc(N)n1 (some centres not stated),24.6% (active)
3,Oc1ccc(C2CNCc3sccc32)cc1O (configuration not stated),68.4% (active)
4,CC[C@@H](CO)Nc1nc(NCc2ccccc2)c2ncn(C(C)C)c2n1,24.9% (active)
5,CCCCCCC/C=C\CCCCCCCCC(=O)O,11% (active)
6,NC/C=C\C(=O)O,7.5% (active)
7,N=C(N)c1ccc(N)cc1,-0.4% (inactive)
8,CCCc1c(-c2ccc(O)cc2)nn(-c2ccc(O)cc2)c1-c1ccc(O)cc1,68.4% (active)
9,O=C(O)CCC(=O)N1CCCC1C(=O)O (configuration not stated),-11.1% (inactive)
10,C[C@H](O)C(=O)C1=Nc2c(nc(N)[nH]c2=O)NC1,9.2% (active)
11,N[C@@H](Cc1ccc(O)c(I)c1)C(=O)O,14.8% (active)
12,O=c1n(CCCN2CCN(c3cccc(Cl)c3)CC2)nc2ccccn12,45.2% (active)
13,Nc1ncn([C@@H]2O[C@H](CO)[C@H](O)C2O)c(=O)n1 (some centres not stated),21.3% (active)
14,O=C1NC(c2cccc([N+](=O)[O-])c2)=CCN1c1ccccc1O,24.8% (active)
15,CCO/C([O-])=N/c1c[n+](N2CCOCC2)no1,-0.8% (inactive)
16,O=C(O)c1cc(=O)c2ccccc2[nH]1,-7.5% (inactive)
17,CCOC(=O)C1=C(C)NC(C)=C(C(=O)OCC)C1c1c(F)c(F)c(F)c(F)c1F,-4.7% (inactive)
18,c1cc(CN2CCCCC2)cc(OCCCNc2nc3ccccc3s2)c1,7.9% (active)
19,OCc1cc(C(O)CNCCCCCCOCCCCc2ccccc2)ccc1O (configuration not stated),34.4% (active)
20,NC(N)=NCCCCN=C(N)N,7% (active)
21,Cc1ccc([N+](=O)[O-])cc1S(=O)(=O)N(C)C,-9.6% (inactive)
22,CC#C[C@]1(O)CC[C@H]2[C@@H]3CCC4=CC(=O)CCC4=C3[C@@H](c3ccc(N(C)C)cc3)C[C@@]21C,89.8% (active)
23,COc1cc2nc(N3CCN(C(=O)C4COc5ccccc5O4)CC3)nc(N)c2cc1OC (configuration not stated),11.9% (active)
24,CC(C)C[C@H]1C(=O)N2CCC[C@H]2[C@]2(O)O[C@](NC(=O)[C@@H]3C=C4c5cccc6[nH]c(Br)c(c56)C[C@H]4N(C)C3)(C(C)C)C(=O)N12,33.5% (active)
25,Nc1ncnc2c1ncn2[C@@H]1O[C@H](COP(=O)(O)CP(=O)(O)OP(=O)(O)O)[C@H](O)C1O (some centres not stated),13.7% (active)
26,CCCN(CCC)CCc1cccc2c1CC(=O)N2,-8.3% (inactive)

row,SMILES,inhibition
1,O=C(O)CP(=O)(O)O,10% (active)
2,CCCN(CCC)C(=O)C(CCC(=O)O)NC(=O)c1ccccc1 (configuration not stated),12% (active)
3,O=C1N=C(O)C(c2ccccc2)(c2ccccc2)N1,-13.4% (inactive)
4,N=C(N)SCCN,-3.9% (inactive)
5,CC1CN(S(=O)(=O)c2cccc3cnccc23)CCN1 (configuration not stated),4.9% (active)
6,NS(=O)(=O)c1cc2c(cc1Cl)NC=NS2(=O)=O,4.3% (active)
7,O=C1NCN(c2ccccc2)C12CCN(CCCC(c1ccc(F)cc1)c1ccc(F)cc1)CC2,9.4% (active)
8,C[C@]12C[C@H](O)[C@H]3[C@@H](CCC4=CC(=O)CC[C@@]43C)[C@@H]1CC[C@@H]2C(=O)CO,9.4% (active)
9,C1COC(NC(C2CC2)C2CC2)=N1,-6.7% (inactive)
10,O=c1c(-c2ccc(O)cc2)coc2cc(O)cc(O)c12,33.2% (active)
11,O=C(O)c1cccnc1Nc1cccc(C(F)(F)F)c1,3.2% (active)
12,COc1ccc(C2CNC(=O)C2)cc1OC1CCCC1 (configuration not stated),5.2% (active)
13,O=C(O)[C@H]1NCCC[C@H]1C(=O)O,-4.7% (inactive)
14,COc1ccc2cc([C@H](C)C(=O)O)ccc2c1,-13.9% (inactive)
15,NC(=O)CNCCC(c1ccccc1)c1ccccc1,1.3% (active)
16,Nc1nc(OCc2ccccc2)c2[nH]cnc2n1,5.5% (active)
17,CCCn1cnc2c1c(=O)n(CCCCC(C)=O)c(=O)n2C,5.2% (active)
18,[Li+],6.5% (active)
19,COc1ccccc1OCC(O)CN1CCN(CC(=O)Nc2c(C)cccc2C)CC1 (configuration not stated),2.7% (active)
20,CCCC(C(=O)OCCN(CC)CC)(c1ccccc1)c1ccccc1,6.2% (active)
21,CC(C(O)c1ccc(O)cc1)N1CCC(Cc2ccccc2)CC1 (configuration not stated),4% (active)
22,Cc1cnc(C(=O)NCCc2ccc(S(=O)(=O)NC(=O)NC3CCCCC3)cc2)cn1,-6.9% (inactive)
23,O=C1c2c(O)cc(O)cc2OC(c2ccc(O)c(O)c2)C1O (configuration not stated),65.2% (active)
24,Cc1nc2ccccn2c(=O)c1CCN1CCC(C(=O)c2ccc(F)cc2)CC1,5.5% (active)
25,CN(C)CC[C@@H](c1ccc(Cl)cc1)c1ccccn1,3.5% (active)
26,CC1=NS(=O)(=O)c2cc(Cl)ccc2N1,34.8% (active)

row,SMILES,inhibition
1,O=[N+]([O-])c1ccc(-c2nc(-c3ccc(F)cc3)c(-c3ccncc3)[nH]2)cc1,92.4% (active)
2,Clc1cccc(Cl)c1NC1=NCCN1,7.2% (active)
3,N=C(N)SCCc1ccc(CCSC(=N)N)cc1,9% (active)
4,O=C(O)CCc1nc(-c2ccccc2)c(-c2ccccc2)o1,-0.1% (inactive)
5,CC(C)NC[C@H](O)COc1cccc2ccccc12,-5.6% (inactive)
6,O[Si](CCCN1CCCCC1)(c1ccc(F)cc1)C1CCCCC1 (configuration not stated),4.4% (active)
7,NCCCC(N)(C(=O)O)C(F)F (configuration not stated),4.1% (active)
8,CCCCN1CCC(n2c(=O)[nH]c3ccccc32)CC1,16.3% (active)
9,COc1ccc(C(=O)NCc2cccnc2)cc1C(=O)NCc1cccnc1,1.3% (active)
10,Cc1ccc(S(=O)(=O)N[C@@H](Cc2ccccc2)C(=O)CCl)cc1,4% (active)
11,OCC1O[C@H]([S-])[C@@H](O)C(O)[C@@H]1O.[Au+] (some centres not stated),29.5% (active)
12,[N-]=[N+]=Nc1ccc(C(=O)CSC[C@H](NC(=O)CC[C@H](N)C(=O)O)C(=O)NCC(=O)O)cc1,19.5% (active)
13,Cc1ccc2c(c1)C(N1CCN(C)CC1)=Nc1cccnc1N2,42.7% (active)
14,CCN(CC)CC(=O)Nc1c(C)cccc1C,6.5% (active)
15,COC(=O)Nc1nc2ccc(C(=O)c3cccs3)cc2[nH]1,12.3% (active)
16,N=C(N)c1ccccc1,-0.4% (inactive)
17,OC[C@H]1O[C@H](n2cnc3c(N[C@H]4CCC[C@@H]4O)ncnc32)[C@H](O)[C@@H]1O,5.7% (active)
18,CCC(=O)c1ccc2c(c1)N(CCCN(C)C)c1ccccc1S2,96.5% (active)
19,Clc1ccc(N2CCN(Cc3cc4ccccn4n3)CC2)cc1,63.8% (active)
20,CC1(C)C(=O)N(CCN2CCC(C(=O)c3ccc(F)cc3)CC2)c2ccccc21,7.2% (active)
21,Cn1ccnc1,9.1% (active)
22,CC12CC3CC(C)(C1)CC(N)(C3)C2,-1.7% (inactive)
23,CC(C)c1ccc2c(c1)c(SC(C)(C)C)c(CC(C)(C)C(=O)O)n2Cc1ccc(Cl)cc1,0.2% (active)
24,C[C@H](Cc1ccccc1)Nc1ncnc2c1ncn2[C@@H]1O[C@H](CO)[C@H](O)C1O (some centres not stated),-5.3% (inactive)
25,CCCn1c(=O)c2c(ncn2C)n(CCC)c1=O,11.9% (active)
26,c1ccc(C2CN3CCSC3=N2)cc1 (configuration not stated),-12.3% (inactive)

row,SMILES,inhibition
1,C[C@](Cc1ccc(O)c(O)c1)(NN)C(=O)O,44.1% (active)
2,NNCCc1ccccc1,9.9% (active)
3,CC(C)NCC(O)COc1cccc2ccccc12 (configuration not stated),10.3% (active)
4,CN1CCN(C2=Nc3cc(Cl)ccc3Nc3ccccc32)CC1,78.4% (active)
5,CC(C)(Oc1ccc(CCNC(=O)c2ccc(Cl)cc2)cc1)C(=O)O,5.4% (active)
6,CC(C(=O)O)c1ccc(CC2CCCC2=O)cc1 (configuration not stated),13.5% (active)
7,C=CCN1CCc2c(cc(O)c(O)c2Cl)C(c2ccccc2)C1 (configuration not stated),84.4% (active)
8,O=C(Nc1nc2ccccc2n1CCN1CCOCC1)c1cccc([N+](=O)[O-])c1,-17.8% (inactive)
9,CCn1nc(C(=O)O)c(=O)c2cc3c(cc21)OCO3,0% (inactive)
10,CCc1ccc(/C=C2/SC(=S)NC2=O)cc1,69.4% (active)
11,C=CCNc1ncnc2ccc(Br)cc12,12.6% (active)
12,O=C(O)Cc1c[nH]c2ccc(O)cc12,47.5% (active)
13,Oc1ccc(Cn2cc[nH]c2=S)cc1,22.2% (active)
14,O=C1NC(=O)/C(=C/c2ccc3c(c2)OC(F)(F)O3)S1,21.2% (active)
15,CN/C(=C\[N+](=O)[O-])NCCSCc1ccc(CN(C)C)o1,14.5% (active)
16,Cc1cccc(C)c1NC(=O)C(C)N (configuration not stated),17.2% (active)
17,NC[C@@H]1O[C@H](C23CC4CC(CC(C4)C2)C3)Cc2c1ccc(O)c2O,54% (active)
18,c1ccc(C(NCc2cccnc2)(c2ccccc2)c2ccccc2)cc1,2.5% (active)
19,CC1=C(/C=C/C(C)=C/C=C/C(C)=C\C(=O)O)C(C)(C)CCC1,3.1% (active)
20,CC1=C(C)C(=O)C(CCCCC#CCCCC#CCO)=C(C)C1=O,32.9% (active)
21,CN1C2CC(OC(=O)[C@H](CO)c3ccccc3)CC1C1OC12 (some centres not stated),10.8% (active)
22,Cc1ccc(S(=O)(=O)NC(=O)NN2CCCCCC2)cc1,49.9% (active)
23,CCn1c(=O)[nH]c2cc(Cl)c(Cl)cc21,20.4% (active)
24,O=c1ccc2c(OCCCCc3ccccc3)c3ccoc3cc2o1,18.3% (active)
